Measurements: PubChem BioAssay (Tox21)
Values joined by “and” are separate entries in the source; they are usually repeats but may differ in a detail not shown here. Identical values can stand only once. A number with no mark means an inactive call. Inconclusive results are not listed. Entries that show only a call come without a potency. Active and inactive are the calls of the source. Unless noted, the call rests on the fitted dose curve; in most records, active means well fitted curve in the direction sought with a large enough effect in the repeat runs; inconclusive means weak or mixed curves; inactive means no such curve, though single readings can be large; an effect the other way counts as inactive or inconclusive.

What was measured:
[1] = qHTS assay for small molecule agonists of the p53 signaling pathway (AID 651631; calls by dose curve; further: nearly all actives have a fitted effect of over 15% in size); settings: HCT-116 p53RE-bla reporter, beta-lactamase FRET ratio, 16 h; series mostly up to 73.3 µM
Outline: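 HCT-116 cells carrying a beta-lactamase reporter under p53 response elements were dosed with compound for 16 h at 37 °C. LiveBLAzer B/G FRET substrate was then added for 2 h at room temperature, and fluorescence intensity was read to detect pathway agonism.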

[2] = qHTS assay for small molecule agonists of the p53 signaling pathway - cell viability (AID 651633; calls by dose curve; further: nearly all actives have a fitted effect of over 30% in size; further: potency means the concentration at half of the fitted maximal effect); settings: p53RE-bla HCT-116 viability, ATP luminescence, 16 h; series mostly up to 83.3 µM
Outline: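 p53RE-bla cells were treated with compound for 16 hours at 37 C. Cytotoxicity was then measured as CellTiter-Glo luminescence after 30 min at room temperature.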

[3] = qHTS assay for small molecules that induce genotoxicity in human embryonic kidney cells expressing luciferase-tagged ATAD5 - cell viability (AID 651634; calls by dose curve; further: nearly all actives have a fitted effect of over 25% in size); settings: HEK293T ATAD5-luc cells viability, CellTiter-Fluor, 15.5 h; series mostly up to 83.3 µM
Outline: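 HEK293T cells carrying luciferase-tagged ATAD5, 2,000 cells/well, exposed to compound for 15.5 hr at 37C. Viability read as live-cell protease activity by CellTiter-Fluor fluorescence after 30 min at 37C.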

[4] = qHTS assay for small molecule disruptors of the mitochondrial membrane potential - cell viability (AID 720634; calls by dose curve;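 further: human HepG2 liver cancer cells; nearly all actives have a fitted effect of over 20% in size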); settings: HepG2 viability, ATP luminescence (CellTiter-Glo), 1 h; series mostly up to 83.2 µM
Outline: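 HepG2 cells, 2,000 per well, attached overnight, then treated 1 hr at 37 C, 5% CO2. Viability read as ATP by CellTiter-Glo luminescence after 30 min at room temperature. Read in the same wells as the m-MPI membrane-potential dye assay.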

[5] = qHTS assay to test for compound auto fluorescence at 535 nm (green) in HepG2 cells (AID 720675); settings: green autofluorescence 485/535 nm, 1 h; series mostly up to 91.3 µM
[6] = qHTS assay to test for compound auto fluorescence at 460 nm (blue) in HEK293 cells (AID 720678); settings: blue autofluorescence 405/460 nm; series mostly up to 91.3 µM
Outline: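 Cells were seeded and left to adhere for 4-5 hr at 37C. Compounds were then pin-transferred. After an overnight incubation at 37C under 5% CO2, intrinsic fluorescence at 405/460 nm was measured and referenced to triamterene.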

[7] = qHTS assay to test for compound auto fluorescence at 590 nm (red) in HEK293 cells (AID 720679); settings: red autofluorescence 540/590 nm; series mostly up to 91.3 µM
Outline: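 Each well held 2,000 HEK293 cells in medium containing 10% dialyzed FBS. Following 4-5 hr attachment at 37C, 23 nL test compound or DMSO was added; plates sat overnight, and red fluorescence (540/590nm) was recorded.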

[8] = qHTS assay for small molecules that induce genotoxicity in human embryonic kidney cells expressing luciferase-tagged ATAD5 (AID 651632); settings: HEK293T ATAD5-luciferase induction, 16 h; series mostly up to 83.3 µM; further: nearly all actives have a fitted effect of over 15% in size
Outline: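 HEK293T cells carrying luciferase-tagged ATAD5 were given compound or DMSO vehicle and incubated 16 hr at 37C, 5% CO2. Luciferase activity was read after 30 min at room temperature with Amplite; a rise signals genotoxic stress.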

[9] = qHTS assay for small molecule disruptors of the mitochondrial membrane potential (AID 720635); settings: HepG2 mitochondrial membrane potential, Mito-MPS dye ratio; series mostly up to 83.2 µM; further: potency means the concentration at half of the fitted maximal effect
Outline: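 HepG2 cells exposed to compound 1 hr at 37C, then Mito-MPS dye 30 min. Ratio read of aggregate (540/590 nm) versus monomer (490/535 nm) fluorescence.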

[10] = qHTS assay to test for compound auto fluorescence at 590 nm (red) in HepG2 cells (AID 720674); settings: HepG2 autofluorescence, red 540/590 nm, 1 h; series mostly up to 91.3 µM
Outline: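 Fluorescence at 590 nm emission following 540 nm excitation was recorded from HepG2 wells one hour after compound transfer, with DMSO-only wells as vehicle and Rose Bengal sodium equivalency as the scale.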

Structure (SMILES)	Potency [1]	Potency [2]	Potency [3]	Potency [4]	outcome [5]	outcome [6]	outcome [7]	outcome [8]	Potency [9]	outcome [10]	fluorescence, % of fluorescein control [5]	fluorescence, % of triamterene [6]	fluorescence, % of fluorescent control [7]
CON(C)C(=O)Nc1ccc(Br)cc1	inactive	inactive	inactive	inactive	inactive	inactive	inactive	–	–	–	–	–	–
O=P(O)(O)c1ccccc1	–	inactive	inactive	inactive	inactive	inactive	–	inactive	inactive	inactive	–	–	–
CCCOc1nn(C(=O)NS(=O)(=O)c2ccccc2C(=O)OC)c(=O)n1C	inactive	inactive	inactive	–	inactive	inactive	inactive	–	inactive	inactive	–	–	–
O=S1(=O)OCCO1	inactive	inactive	inactive	inactive	inactive	inactive	inactive	–	–	inactive	–	–	–
CC(C)(C)NC[C@H](O)c1ccc(O)cc1Cl	inactive	inactive	inactive	inactive	inactive	inactive	inactive	–	inactive	inactive	–	–	–
C(COCC1CO1)OCC1CO1 (stereo not drawn)	–	inactive	inactive	inactive	inactive	inactive	inactive	inactive	–	inactive	–	–	–
O=C1CC(=O)NC(=O)N1	inactive	inactive	inactive	–	inactive	inactive	inactive	–	–	inactive	–	–	–
CCOP(=S)(OCC)SCCl	–	inactive	inactive	inactive	inactive	inactive	inactive	inactive	inactive	–	–	–	–
CNC(=O)Oc1cc(C)c(N(C)C)c(C)c1	–	inactive	inactive	inactive	inactive	inactive	inactive	inactive	–	inactive	–	–	–
C=CCCC#N	inactive	inactive	inactive	inactive	inactive	inactive	–	–	–	inactive	–	–	–
ClC1=C(Cl)C2(Cl)C(CBr)CC1(Cl)C2(Cl)Cl (stereo not drawn)	–	26.6 µM (active) and 61.1 µM (active)	inactive	inactive	inactive	inactive	inactive	inactive	27.3 µM (active)	inactive	–	–	–
N[C@@H](Cc1ccc(Oc2cc(I)c(O)c(I)c2)c(I)c1)C(=O)O	–	inactive	inactive	inactive	inactive	inactive	inactive	inactive	inactive	inactive	–	–	–
CCOC(=O)C(SP(=S)(OC)OC)c1ccccc1 (stereo not drawn)	inactive	inactive	inactive	–	inactive	inactive	inactive	–	–	inactive	–	–	–
CCc1cc(OC)c(C[C@H](C)N)cc1OC	inactive	inactive	inactive	–	inactive	inactive	inactive	–	–	inactive	–	–	–
c1ccc2c(c1)CCNC2	inactive	inactive	inactive	inactive	inactive	inactive	inactive	–	–	inactive	–	–	–
CCN(CCO)CCO	inactive	inactive	inactive	inactive	inactive	inactive	inactive	–	–	inactive	–	–	–
C=C1C[C@@H]2[C@H](CC[C@]3(C)C(=O)CC[C@@H]23)[C@@]2(C)C=CC(=O)C=C12	–	inactive	inactive	inactive	inactive	inactive	inactive	inactive	–	inactive	–	–	–
COc1ccc(C=O)cc1O	–	inactive	inactive	inactive	inactive	inactive	inactive	inactive	–	inactive	–	–	–
BrCC1CO1 (stereo not drawn)	–	inactive	inactive	inactive	inactive	inactive	inactive	inactive	–	inactive	–	–	–

Structure (SMILES)	Potency [1]	Potency [2]	Potency [3]	Potency [4]	outcome [5]	outcome [6]	outcome [7]	outcome [8]	Potency [9]	outcome [10]	fluorescence, % of fluorescein control [5]	fluorescence, % of triamterene [6]	fluorescence, % of fluorescent control [7]
O=C(O)C(Br)(Br)Br	–	inactive	inactive	inactive	inactive	inactive	inactive	inactive	inactive	–	–	–	–
CCOC(=O)CCl	–	inactive	inactive	inactive	inactive	inactive	–	inactive	–	inactive	–	–	–
NC(=O)CS(=O)C(c1ccccc1)c1ccccc1 (stereo not drawn)	inactive	inactive	inactive	inactive	inactive	inactive	inactive	–	–	inactive	–	–	–
CCOc1cc(OP(=S)(OC)OC)nc(CC)n1	inactive	inactive	inactive	–	inactive	inactive	–	–	–	–	–	–	–
CCC1(c2ccccc2)C(=O)N(COC)C(=O)N(COC)C1=O	–	inactive	inactive	inactive	inactive	inactive	inactive	inactive	inactive	inactive	–	–	–
CCSC(=O)Cl	inactive	inactive	inactive	–	inactive	inactive	inactive	–	inactive	inactive	–	–	–
O=C(O)CBr	inactive	inactive	inactive	inactive	inactive	inactive	inactive	–	–	–	–	–	–
C=CC=O	inactive	inactive	inactive	–	inactive	inactive	inactive	–	–	inactive	–	–	–
C=C(Cl)CSC(=S)N(CC)CC	inactive	inactive	inactive	inactive	inactive	inactive	–	–	–	–	–	–	–
CN(C)C(=O)Oc1cc(OC(=O)N(C)C)cc(C(O)CNC(C)(C)C)c1 (stereo not drawn)	inactive	inactive	inactive	–	–	–	–	–	–	–	0.0476% [at 18.6 µM]	0.0042% [at 18.6 µM]	0.104% [at 18.6 µM]
CC[C@@H](CO)NC(=O)[C@@H]1C=C2c3cccc4[nH]cc(c34)C[C@H]2N(C)C1	–	inactive	inactive	inactive	inactive	inactive	inactive	inactive	inactive	inactive	–	–	–
NNC(N)=O	–	inactive	inactive	inactive	inactive	inactive	inactive	inactive	–	inactive	–	–	–
CCOP(=O)(CN(CCO)CCO)OCC	inactive	inactive	inactive	inactive	inactive	inactive	inactive	–	inactive	inactive	–	–	–
CCN(CC)C1CCCCC1	inactive	inactive	inactive	inactive	inactive	inactive	inactive	–	–	inactive	–	–	–
Cc1ccc(-c2nc3ccc(C)cn3c2CC(=O)N(C)C)cc1	inactive	inactive	inactive	–	inactive	inactive	inactive	–	inactive	inactive	–	–	–
C[C@H](CN1CCOCC1)C(C(=O)N1CCCC1)(c1ccccc1)c1ccccc1	inactive	inactive	inactive	inactive	inactive	inactive	inactive	–	–	inactive	–	–	–
C[C@]12C=CC(=O)C=C1CC[C@@H]1[C@@H]2CC[C@@]2(C)[C@H]1CC[C@]2(C)O	–	inactive	inactive	inactive	inactive	inactive	inactive	inactive	inactive	inactive	–	–	–
CCCN1CCC[C@@H]2Cc3nc(N)ncc3C[C@H]21	–	inactive	inactive	inactive	inactive	inactive	inactive	inactive	–	inactive	–	–	–
